From PubChem BioAssay (NCI)
This is part of a sample that, as a whole, favours compounds with a hit. Of some 79,000 tested, about 15% had one in any assay. Calls of active or inactive are those of the source. Rule as the data show it: active = growth inhibition above about 70%; inactive = the rest.

How the values were obtained:
[1] = NCI Yeast Anticancer Drug Screen. Data for the rad50 strain (AID 155);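 also: 0% = growth of vehicle-only cultures of the same strain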; settings: S. cerevisiae rad50 strain growth inhibition; at 50.0 µM; stronger effect = higher value
How it was run: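 DNA repair mutant yeast, compound exposure, growth read-out; inhibition is taken relative to vehicle.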

[2] = NCI Yeast Anticancer Drug Screen. Data for the mec2-1 strain (AID 157); settings: S. cerevisiae mec2-1 strain, at 50.0 µM, stronger effect = higher value
How it was run: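 Vehicle-treated cultures served as reference for growth inhibition of compound-exposed mec2-1 yeast.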

[3] = NCI Yeast Anticancer Drug Screen. Data for the sgs1 mgt1 strain (AID 161);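 also: 0% = growth of cultures given vehicle only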; settings: S. cerevisiae sgs1 mgt1 strain, at 50.0 µM, stronger effect = higher value
How it was run: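 Test agents were incubated with a DNA-repair-mutant yeast strain. Growth was then read and compared against vehicle-treated controls.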

[4] = NCI Yeast Anticancer Drug Screen. Data for the cln2 rad14 strain (AID 165);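 also: 0% = growth equal to vehicle treated cultures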; settings: S. cerevisiae cln2 rad14 strain, at 50.0 µM, stronger effect = higher value
How it was run: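 Each compound was tested on cln2 rad14 yeast. Inhibition of growth was calculated against vehicle-exposed controls.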

[5] = NCI Yeast Anticancer Drug Screen. Data for the bub3 strain (AID 167); settings: S. cerevisiae bub3 mutant strain, at 50.0 µM, stronger effect = higher value
How it was run: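 In this screen, a yeast mutant lacking normal mitotic checkpoint function is challenged with compound. Relative growth versus vehicle gives the inhibition value.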

[6] = NCI Yeast Anticancer Drug Screen. Data for the mlh1 rad18 strain (AID 175); settings: S. cerevisiae mlh1 rad18 strain growth inhibition; at 50.0 µM; stronger effect = higher value
How it was run: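 Vehicle-treated cultures served as the reference for growth inhibition in a yeast strain carrying DNA damage repair alterations exposed to each compound.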

Measured: growth inhibition

Cc1ccc(S(=O)(=O)Oc2c(Cl)cc(Cl)cc2Cl)cc1
inactive: [1] -2.4% | [2] 9.35% | [3] 26.4% | [4] -19.1% | [5] 24.8% | [6] 29.8%

CC12C(=O)NC(c3ccccc3)(c3ccccc31)C1C(=O)N(C(N)=O)C(=O)C12 (configuration not stated)
inactive: [1] 13.9% | [2] 7.35% | [3] 25.6% | [4] -3.05% | [5] -15.2% | [6] 4.4%

COC1=CC(=O)OC(c2ccccc2)(c2ccccc2)C1
inactive: [1] -3.6% | [2] -15.1% | [3] 8.8% | [4] 13% | [5] 13.6% | [6] -3.65%

CN(Cc1ccccc1)C(OCc1ccccc1)c1ccccc1 (configuration not stated)
inactive: [1] 3.15% | [2] -13% | [3] 10.1% | [4] -8.3% | [5] 20.4% | [6] 5.4%

Cc1nc(C(N)=S)sc1C(=O)CC(=O)C(=O)Nc1cccc(Cl)c1C
inactive: [1] 1.2% | [2] -2.4% | [3] -10.2% | [4] -6.65% | [5] -0.4% | [6] -53.4%

Clc1ccccc1Nc1c2ccccc2nc2ccccc12
active: [1] 94.5% | [2] 98.1% | [3] 85.1% | [4] 96.3% | [5] 88.7% | [6] 97.7%

COC(=O)c1nc(N)nc(C(=O)OC)c1C(=O)/C=C/c1ccccc1
inactive: [1] -4.2% | [2] -8.5% | [3] -21.5% | [4] -16.1% | [5] -26.4% | [6] -17.6%

CC(C(=O)c1ccccc1)C(c1ccccc1)N1CCOCC1 (configuration not stated)
inactive: [1] 2.1% | [2] -7.5% | [3] -16.3% | [4] 3.25% | [5] 6.35% | [6] -5.15%

[Cl][Pd][Cl].[NH-]c1ccc(/C=C2\C=Cc3ccccc32)cc1.[NH-]c1ccc(/C=C2\C=Cc3ccccc32)cc1
active: [1] 89.5% | [3] 83.7% | [5] 75.5% | [6] 79.3%
inactive: [2] 32.8% | [4] 47.4%

CSCC[C@H](NC(C)=O)B1OCCO1
inactive: [1] 9.85% | [2] 21.4% | [3] 2.95% | [4] 6.05% | [5] -4.6% | [6] 19.5%

CCOC(=O)C1C(=O)CC(=O)C(C(=O)OCC)C1C1CC=CCC1 (configuration not stated)
inactive: [1] 51% | [2] 69.5% | [4] 38.7%
active: [3] 78.5% | [5] 70.7% | [6] 78.5%

COC(=O)C(=[N+]=[N-])C(=O)c1ccccc1
inactive: [1] 10.1% | [2] 1.05% | [3] -1.3% | [4] 4.65% | [5] -3.6% | [6] 6.9%

CC[N+](C)(CC)CCOC(=O)C(C1=CCCCC1)C1(O)CCCCC1 (configuration not stated)
inactive: [1] 3.05% | [2] -15.8% | [3] -27.5% | [4] -48.9% | [5] 2.5% | [6] -16.6%

CC(C)=C(OC(=O)c1ccccc1)C(C)(CC(C)(C)C)C(C)(C)C (configuration not stated)
inactive: [1] 13.1% | [2] -55.3% | [3] -10.3% | [4] -100% | [5] -26.5% | [6] 19.4%

CCC(CO)NC(=O)/C=C/c1ccccc1Cl (configuration not stated)
inactive: [1] 7% | [2] 14.4% | [3] 1.55% | [4] 2.3% | [5] -0.7% | [6] 10.5%

CN1N(c2ccccc2)C(=O)C2=NC=C(C#N)C(=N)C21C (configuration not stated)
inactive: [1] 14.9% | [2] 41% | [3] 24.6% | [4] 15.9% | [5] 19.5% | [6] 42.4%

CN1C(c2ccccc2)NC(=O)C12CCN(CCCC(=O)c1ccccc1)CC2 (configuration not stated)
inactive: [1] 63.5% | [2] 39.7% | [3] 53.2% | [4] 19.5% | [5] 17.9% | [6] 45.2%

COc1c(Cl)cc(NC(=S)C#N)cc1Cl
inactive: [1] 20.2% | [2] 20% | [3] 15.2% | [4] 39.6% | [5] 15.4% | [6] -30.9%

O=C(Cc1ccccc1)NN1C(=O)C(Cl)C1c1cc(Br)ccc1O (configuration not stated)
inactive: [1] 21% | [2] 30.1% | [3] 29.6% | [4] -20.6% | [5] 25.2% | [6] 15.6%

Nc1nc2nc(C(=O)O)c(=S)[nH]c2c(=O)[nH]1
inactive: [1] 11.1% | [2] 3.8% | [3] 1.9% | [4] -10.9% | [5] 7.6% | [6] -8.25%

CCCC(O)CNCC1CCC2CCc3cccc1c32 (configuration not stated)
inactive: [1] -2.9% | [2] 5.8% | [3] 4.5% | [4] 2.05% | [5] 20.4% | [6] 18.9%

CN(CCSSCCN(C)/N=C/c1ccccc1)/N=C/c1ccccc1
inactive: [1] -30.6% | [2] -10% | [3] -26.7% | [4] -27.6% | [5] -10.7% | [6] -17.1%

COc1ccccc1NC(=O)C(Cc1ccccc1)NC(C)=O (configuration not stated)
inactive: [1] 25.2% | [2] 3.7% | [3] -1.85% | [4] -51.5% | [5] 8.2% | [6] 2.65%

CC[N+](CC)=c1ccc2nc3c(cc(Nc4ccccc4)c4ccccc43)oc-2c1.[Cl][Zn][Cl]
inactive: [1] 18.4% | [2] 1.4% | [3] 22.2% | [4] 20.9% | [5] -0.55% | [6] 15.4%

CCC(=O)/C=C/c1ccccc1O
inactive: [1] 11.6% | [2] 9.55% | [3] 31.4% | [4] 17.4% | [5] 20.4% | [6] 13.3%

Cc1cccc[n+]1[O-]
inactive: [1] 10.8% | [2] -8% | [3] 5.9% | [4] -13.7% | [5] 1.65% | [6] 7%

C[n+]1ccc(/C=C/c2ccnc3c(O)cccc23)cc1
inactive: [1] 17.5% | [2] 11.7% | [3] -13.4% | [4] -7.3% | [5] -7.4% | [6] 18%

COc1ccc(C)cc1NC(=O)/C=C/c1ccccc1
inactive: [1] 1.6% | [2] -6.6% | [3] -6.5% | [4] 16.2% | [5] 30.8% | [6] -7.65%

Cc1cccc(N2CCN(c3ccc4nonc4c3[N+](=O)[O-])CC2)c1
inactive: [1] -5.05% | [2] -4.4% | [3] -9.9% | [4] -13% | [5] -13.9% | [6] -15.3%

O=C(Nc1ccc(F)cc1)Nc1cccc(C(=O)O)c1
inactive: [1] 20% | [2] 7.9% | [3] 6.4% | [4] 7.6% | [5] 22.4% | [6] 12.2%

CCOC(=O)Oc1ccc2[nH]c3c(C)cc(N)c(C)c3c2c1
inactive: [1] 2.35% | [2] -33.2% | [3] -30.5% | [4] -7.8% | [5] -22.2% | [6] -11.1%

NC(CC(=O)N/C=N/C(=O)O)C(=O)O (configuration not stated)
inactive: [1] -5.85% | [2] 5.45% | [3] -17.2% | [4] 4.4% | [5] 6.45% | [6] -7.75%

Brc1cccc[n+]1CCC[n+]1ccccc1Br
inactive: [1] 14.8% | [2] 18.8% | [3] 28.2% | [4] 33.2% | [5] 19.4% | [6] 15.8%

c1ccc2cc3c(cc2c1)[nH]c1ccccc13
inactive: [1] -10.7% | [2] -26.4% | [3] -0.85% | [4] -3.1% | [5] -25.4% | [6] 14.8%

CCCC1CCCC1C (configuration not stated)
inactive: [1] 4.3% | [2] 4.25% | [3] 8.45% | [4] 5.4% | [5] 17.4% | [6] -1.85%

COc1ccc2nc3cc(Cl)ccc3c(NCCC3CCCN4CCCCC34)c2c1 (configuration not stated)
inactive: [1] 33% | [2] 26.4% | [3] 14.6% | [4] 21.6% | [5] 12.4% | [6] 33%

C=CCn1ccc(=O)nc1SCc1ccccc1
inactive: [1] 5.45% | [2] -4.8% | [3] 0.4% | [4] -33.5% | [5] 3.35% | [6] 0.05%
